# Compound activity deposited in PubChem by The Scripps Research Institute Molecular Screening Center.
# SMARCA2 activ – SMARCA2 (BRM) function activators, primary screen, cell-based, luminescence, high throughput | MG213 cells, MMTV-luciferase reporter, dexamethasone, overnight | activation, % at 9.1 µM | 1% of 370,000 active | AID 652017, 2013; in the data active = activation above about 7.8%;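 also: 0% = vehicle wells and 100% = reference activator wells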
# hcDAF12 agonist – H. contortus DAF-12 nuclear receptor activators, primary screen, cell-based, luminescence, HEK293, lit1-tk-luc reporter; 1.4% of 370,000 active; HEK293 hcDAF-12 lit1-tk-luc reporter; 0% DMSO, 100% Δ7-dafachronic acid; activation, % at 6.8 µM;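 active = activation above the mean of all tested compounds plus 3 SD, cut at about 5.5% in these data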;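 also: 100% = response to 3 µM Δ7-dafachronic acid high control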
# ssDAF12 agonist – S. stercoralis DAF-12 nuclear receptor activators, primary screen, cell-based, luminescence, HEK293, GRIP1 co-expression, lit1-tk-luc; HEK293 ssDAF-12/GRIP1 lit1-tk-luc reporter; % of 3 µM dafachronic acid response; activation, % at 6.8 µM; 1% of 370,000 active; AID 652126, 2013;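 active = activation above the mean over all tested compounds plus 3 SD, cut at about 0.9% in these data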;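 also: 0% = DMSO-only wells and 100% = 3 µM delta7-dafachronic acid wells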
# DAX1 inh-1 – DAX1 (NR0B1) inhibitors on StAR promoter, primary screen, cell-based, luminescence, SF-1 (NR5A1), full-length DAX-1. HEK293T StAR-luciferase reporter, SF-1/DAX-1 repression relief. inhibition, % at 6.8 µM. 1.1% of 370,000 active;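 active = inhibition above the mean over all tested compounds plus 3 SD, cut at about 3.6% in these data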;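 also: 0% = DAX-1 cells with DMSO and 100% = cells lacking DAX-1 with DMSO; higher inhibition means more luminescence from relief of DAX-1 repression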
# DAX1 inh-2 – DAX1 (NR0B1) inhibitors, primary screen, cell-based, HEK293, Gal4-DAX1, luciferase luminescence; Nuclear receptor subfamily 0 group B member 1 (Homo sapiens), P51843; HEK293 Gal4-DAX1 luciferase reporter; inhibition, % at 6.75 µM; 0.99% of 340,000 active; AID 504766, 2011;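 active = inhibition above the mean over all tested compounds plus 3 SD, cut at about 4.2% in these data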;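 also: 0% = DAX1-transfected cells with DMSO and 100% = empty-vector control cells with DMSO; inhibition shows as a rise in luminescence from relieved DAX1 repression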
# Target sequence (P51843 207-470 limits assumed): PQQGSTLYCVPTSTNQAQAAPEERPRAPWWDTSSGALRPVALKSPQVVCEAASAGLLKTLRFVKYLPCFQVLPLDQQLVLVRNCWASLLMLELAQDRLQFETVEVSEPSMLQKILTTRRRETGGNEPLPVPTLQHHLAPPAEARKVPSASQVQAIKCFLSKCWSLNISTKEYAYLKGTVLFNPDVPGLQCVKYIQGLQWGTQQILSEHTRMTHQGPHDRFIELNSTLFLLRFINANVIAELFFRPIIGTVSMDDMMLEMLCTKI
# hgDAF-12 ag – H. glycines DAF-12 receptor agonists, primary screen, cell-based, luminescence, HEK293, GAL4 fusion, UAS-luciferase. Nuclear hormone receptor DAF-12 (Heterodera glycines), GAL4 fusion. HEK293 GAL4-hgDAF12 UAS-luciferase reporter, agonist luminescence; normalized to butyrate control. activation, % at 6.8 µM. 1.8% of 370,000 active. AID 687014, 2013;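 active = activation above a cutoff set at the mean of all screened compounds plus 3 SD, cut at about 10% in these data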;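 also: 0% = DMSO wells and 100% = sodium butyrate wells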
# Active calls of the source: *; . = not tested or not shown. Most compounds without a hit are left out; they make up all but 4.8% or so of the library.
SMILES,SMARCA2 activ,hcDAF12 agonist,ssDAF12 agonist,DAX1 inh-1,DAX1 inh-2,hgDAF-12 ag
O=C(CCc1nnc(-c2ccc3c(c2)OCO3)o1)N1CCC(c2ccc(F)cc2)C1 (stereo not given),6,1,1,1,5.0*,8
COc1ccc(C(=O)CC(c2ccccc2)C2CCCCC2=O)cc1 (stereo not given),-5,-3,-2,0,-1,0
O=C(NC(=S)Nc1ccc(N2CCOCC2)cc1)c1cccs1,4,4,1,4.0*,3,12*
Cc1ccc(-c2nnn(CC(=O)N(CC(=O)NC3CCCCC3)c3cccc(F)c3)n2)o1,0,-1,-1,0,-1,0
CCCc1nc2c3ccccc3ccn2c1CC1CCCCC1,-2,6.2*,0,1,.,6
O=C(NC1CCCCC1)C(c1cccnc1)N(C(=O)c1ccc(Cl)nc1)C1CCCCC1 (stereo not given),7,-1,1.7*,-1,1,1
CSc1nc(Cl)c(Cc2ccc(OCC(C)C)cc2)c(N2CCOCC2)n1,0,5.9*,-1,-1,-2,0
COc1ccc(-c2cc(-c3nnc4sc(Cc5cccs5)nn34)[nH]n2)cc1,-4,-3,-2,-1,.,-2
CCCCSc1nnc(-c2ccccc2N)c(=O)[nH]1,8,5.9*,0,1,0,11*
NC(=S)N/N=C1\CC(n2nnnc2-c2ccccc2Cl)C2COC1O2 (stereo not given),7.8*,0,-2,0,0,-4
NC(=O)CCN1CCCCC1,0,1,-2,0,4.5*,0
C=CCC(NC(=O)N(C)C)(C(=O)OC)C(C)O (stereo not given),1,-1,0,0,.,-1
O=C(C1CCC(CNc2c(N3CCCCC3)c(=O)c2=O)CC1)N1CCN(C2CCCCC2)CC1 (stereo not given),-1,-1,-2,1,4.4*,-1
Brc1ccccc1CN1CCN(Cc2c[nH]c3ccccc23)CC1,-1,4,-1,-1,.,-1
COC(=O)c1c(N)c2ccccc2[nH]c1=O,-2,1,-1,0,1,1
CCOc1ccc(S(=O)(=O)Nc2cc(SCC(=O)O)c(O)c3ccccc23)cc1,-1,0,1.5*,-1,0,-4
COc1ccc(CCNC(=O)COC(=O)c2cc3ccccc3oc2=O)cc1OC,-3,4,1.4*,-1,0,3
COC(=O)[C@]12C=CCN1[C@@H](c1ccc(OC)c(OC)c1)c1c(c3ccccc3n1S(=O)(=O)c1ccc(C)cc1)C2,-3,5.8*,-1,-1,.,1
O=C(Nc1cnc2ccccn2c1=O)c1ccc(Cl)cc1,7,1,-1,1,3,13*
Cc1ccc(S(=O)(=O)Nc2ccc(-c3nnc(SCc4ccccc4Cl)o3)cc2)cc1,4,-1,-1,0,0,0
COc1cc(-c2nnc(-c3cc(-c4ccccc4)nc4ccccc34)o2)cc(OC)c1OC,-4,1,1.2*,0,2,0
Cc1ccc(S(=O)(=O)N2CCOCC2)cc1NC(=O)CSCc1c(C)noc1C,0,-1,-1,3.6*,1,0
CN(c1ccccc1)S(=O)(=O)c1cccc(NC(=O)CCN2C(=O)C3CCCCC3C2=O)c1 (stereo not given),2,1,1.8*,-2,-1,0
CCn1c(=O)c(C(=O)CN2CCOCC2)c(N)n(Cc2ccccc2)c1=O,-1,-3,-1,0,0,2
CN(C)C=Nc1nonc1-c1ccc(Cl)cc1,-3,-1,-2,1,1,1
